Experimental data taken from PubChem BioAssay AID2391 (Southern Research Specialized Biocontainment Screening …, 2010).
In all, about 310,000 compounds went through this assay and about 410 (0.13%) were called active. About 2% were inconclusive and are not listed. The rule behind the calls is not given here. These entries were drawn from the full list. Results with a measured potency or affinity are listed apart.

Test: RSV antiviral activity via CPE protection, HEp-2 cells, primary 10 µM value included (AID 2391)
Details: RSV-induced CPE inhibition, at 10 µM, stronger effect = higher value

CPE inhibition, inactive:
CC(=O)c1ccc(OCCCC(=O)Nc2ccc(S(=O)(=O)N3CCOCC3)cc2)cc1 14.5%
COc1ccc(C(=O)Nc2nc3ccccc3s2)cc1 4.56%
COc1ccc(C(=O)Nc2nc3ccccc3s2)c(OC)c1 9.57%
COc1ccc(C(C)=O)cc1CSc1nc2ccccc2c(=O)n1-c1ccccc1 3.07%
Cc1c(C(=O)O)oc2c1ccc1ccccc12 9.18%
COc1ccccc1OCC(=O)Nc1ccc2c(c1)OCO2 1.74%
O=C1CN2C(=Nc3ccc(Br)cc3C2c2ccccc2)CCN1 (configuration not stated) -0.32%
COC(=O)CN1C(c2ccc(Cl)cc2)=Nc2ccc(Cl)cc2C1c1ccccc1 (configuration not stated) 11.1%
CCc1ccc(CNC(=O)c2ccc(OC3CCN(C(C)=O)CC3)c(OC)c2)nc1 1.43%
Cc1cc(C)c(NC(=O)c2cccc(NC(=O)c3ccco3)c2)c(C)c1 2.64%
O=C(O)CSc1nnc(Cn2c(=O)sc3ccccc32)n1-c1cccc(Cl)c1 0.38%
NC(=O)CSc1nnc(Cn2c(=O)sc3ccccc32)n1-c1cccc(Cl)c1 2.54%
Cc1ccc(N2CCN(c3ccc(NC(=O)CCC(=O)O)cc3)CC2)cc1 -0.44%
CCCOc1ccc(NC(=O)c2cc3cc(C)ccc3[nH]2)cc1 -0.27%
Cc1cc(C)c2c(c1)[C@@H]1C=CC[C@@H]1[C@H](c1ccc(S(=O)(=O)N3CCOCC3)cc1)N2 0.17%
Cc1cc(C)c(NC(=O)c2ccc(S(=O)(=O)N3CCOCC3)cc2)c(C)c1 1.1%
CC(=O)c1ccc2c(c1)C1C=CCC1C(c1ccncc1)N2 (configuration not stated) -0.18%
O=C(O)c1cc(Cl)c2c(c1)[C@@H]1C=CC[C@@H]1[C@H](c1ccc(S(=O)(=O)N3CCOCC3)cc1)N2 0.29%
COc1ccc(N(CC(=O)Nc2ccc(F)cc2F)S(=O)(=O)c2c(C)nn(C)c2C)cc1 -1.28%
Cc1cc(-n2c(C)cc(C(=O)CN3C(=O)NC4(CCCCC4C)C3=O)c2C)no1 (configuration not stated) 1.72%
COc1ccc(N2CCN(c3nc4c(c(=O)n(C)c(=O)n4C)n3CCCc3ccccc3)CC2)cc1 -1.29%
CCOC(=O)C[C@H]1c2ccccc2S(=O)(=O)N1Cc1cc(OC)c(OC)c(OC)c1 1.62%
Cc1ccccc1NC(=S)NCCc1ccc(S(N)(=O)=O)cc1 1.91%
Cc1ccc(S(=O)(=O)N2CCCCC2CCNC(=O)C(=O)NC2CC2)cc1 (configuration not stated) 0.46%
Cc1ccc(C)c(S(=O)(=O)N2CCCCC2CCNC(=O)C(=O)NC2CC2)c1 (configuration not stated) -1.15%
Cc1ccc(CN(C)C(=O)c2cc(COc3ccc(F)cc3Cl)on2)o1 6.3%
CSc1ccccc1OCc1cc(C(=O)N(C)Cc2cc(C)[nH]n2)no1 4.8%
Cc1ccc(S(=O)(=O)NCCC(=O)NCc2ccccn2)cc1 -1.85%
O=C(O)c1cccc(CN2C(=O)c3ccccc3C2=O)c1 2.88%
O=[N+]([O-])c1ccc(S(=O)(=O)Nc2cccc(-c3ccc(N4CCCC4)nn3)c2)cc1 22.4%
O=[N+]([O-])c1ccccc1S(=O)(=O)Nc1ccc(-c2ccc(N3CCOCC3)nn2)cc1 -1.46%
O=[N+]([O-])c1ccc(S(=O)(=O)Nc2cccc(-c3ccc(N4CCOCC4)nn3)c2)cc1 38.2%
O=[N+]([O-])c1ccccc1S(=O)(=O)Nc1ccc(-c2ccc(N3CCCC3)nn2)cc1 -1.43%
COc1ccc([N+](=O)[O-])cc1NC(=O)Cn1ccsc1=N 4.59%
O=C(Nc1cccc(Cl)c1)c1ccc(NCCCN2CCOCC2)c([N+](=O)[O-])c1 5.44%
O=C(NCc1cccnc1)Nc1ccc(Br)cc1Cl 1.28%
COc1ccc(N2CCN(C(=O)CCc3cc(OC)c(OC)c(OC)c3)CC2)cc1 1.91%
Cc1cc(NCCCO)n2nc(-c3cccs3)cc2n1 9%
CN(C)CCCNc1cc(-c2ccccc2)nc2cc(-c3cccc(F)c3)nn12 -1.34%
Cc1cc(NCCCn2ccnc2)n2nc(-c3ccc(F)cc3)cc2n1 -1.16%
COCCNc1cc(C)nc2cc(-c3ccc(C)cc3)nn12 2.67%
Cc1nc2cc(NC(=O)N(C)c3ccc4ccccc4c3)ccc2o1 12.7%
CCOCCCn1c(SCC(=O)Nc2ccc(NC(C)=O)cc2)nc2ccccc2c1=O 0.96%
CC(=O)c1c(C)[nH]c(C(=O)OCC(=O)Nc2cccc(S(=O)(=O)N(C)C)c2)c1C 6.22%
CCN(CC)C1=N/C(=C\c2ccco2)C(=O)N1c1ccccc1 2.62%
CCSC1=N/C(=C\c2ccccc2)C(=O)N1c1ccc(OC)cc1 2.7%
CN(C(=O)CCCN1C(=O)c2ccccc2C1=O)C1CCCCC1 2.46%
COc1ccc(CNC(=O)Nc2cc(C)ccc2C)cc1 2.36%
O=C1CCC([N+](=O)[O-])C(c2ccc(Cl)c([N+](=O)[O-])c2)N1 (configuration not stated) -2.01%
O=C1CCSc2ccc(Cl)cc2N1Cc1ccc(Cl)cc1 45.3%
O=C1CCSc2ccc(Cl)cc2N1Cc1ccccc1 1.94%
Cc1ccc(S(=O)(=O)CCC(=O)Nc2sccc2C#N)cc1 0.59%
COC(=O)Cc1ccc(NC(=S)N2CCN(c3ccc(OC)cc3)CC2)cc1 13.6%
COc1ccc2nc(NC(=O)c3ccccc3F)sc2c1 3.79%
COc1ccc2nc(NC(=O)c3ccccc3C(=O)O)sc2c1 1.92%
Cc1ccc(S(=O)(=O)N2[C@@H](c3ccc(F)cc3)C(C(=O)O)=CC[C@H]2c2cccc(Cl)c2)cc1 1.86%
CCc1cc(S(=O)(=O)N2CCN(C(=O)c3ccco3)CC2)ccc1OC 3.94%
